A selection: hits, their analogues and other compounds. The true share with any hit is near 1.7%.
OPRM1-OPRD1 inv – mu-delta opioid heterodimer inverse agonism; P35372+P41143; cell-based MOR-DOR heterodimer luminescence; inhibition, % at 9.3 µM; 340,000 compounds, 0.21% hits; in the data active means inhibition above about 22%, passing the limit was not always enough
Target sequence (P35372 whole entry, looked up): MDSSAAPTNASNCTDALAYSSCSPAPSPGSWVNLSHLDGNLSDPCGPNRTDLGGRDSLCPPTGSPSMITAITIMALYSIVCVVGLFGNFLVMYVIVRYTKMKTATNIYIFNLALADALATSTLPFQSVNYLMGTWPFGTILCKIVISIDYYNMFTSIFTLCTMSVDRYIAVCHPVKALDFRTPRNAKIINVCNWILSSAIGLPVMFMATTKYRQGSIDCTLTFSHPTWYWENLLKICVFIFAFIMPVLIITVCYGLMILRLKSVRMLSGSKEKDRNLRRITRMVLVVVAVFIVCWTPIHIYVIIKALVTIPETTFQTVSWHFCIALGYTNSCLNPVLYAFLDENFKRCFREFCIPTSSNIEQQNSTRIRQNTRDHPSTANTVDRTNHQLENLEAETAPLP
Target sequence (P41143 whole entry, looked up): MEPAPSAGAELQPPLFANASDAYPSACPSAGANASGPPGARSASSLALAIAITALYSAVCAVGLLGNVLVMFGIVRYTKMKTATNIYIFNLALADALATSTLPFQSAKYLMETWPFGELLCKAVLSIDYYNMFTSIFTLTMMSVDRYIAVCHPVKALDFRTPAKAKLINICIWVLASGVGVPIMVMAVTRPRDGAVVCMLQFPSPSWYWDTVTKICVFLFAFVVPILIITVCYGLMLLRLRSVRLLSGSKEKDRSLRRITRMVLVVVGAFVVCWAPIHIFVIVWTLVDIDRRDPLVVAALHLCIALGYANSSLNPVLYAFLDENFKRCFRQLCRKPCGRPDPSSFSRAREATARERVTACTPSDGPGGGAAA
V-ATPase pHluor – yeast V-ATPase proton transport regulation by pHLuorin | S. cerevisiae, pHLuorin cytosolic pH fluorescence | response, % at 10 µM | 350,000 compounds, 0.37% hits; in the data active means response mostly above about 7.3%, no sharp cut-off; inactive means mostly below about 5.4%; further: actives read high
HTR5A inv ag – inverse agonist of human HTR5A in OPRM1-OPRD1 counter-screen; 340,000 compounds, 0.083% hits; P47898; HTR5A cell line, luminescence, inverse agonism; inhibition, % at 9.3 µM; AID 504634; in the data active means inhibition mostly above about 23%, no sharp cut-off; inactive means mostly below about 18%
beta cell repl – induces beta-cell replication in MIN6 cells. MIN6 cells proliferation, ATPlite luminescence, 48 h; cells starved in 0.2% serum; 100% = growth in 10% serum. proliferation, % at 10 µM. 330,000 compounds, 0.29% hits;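 active means compounds whose signal lies at least 3.5 SD above the mean of all wells on their plate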
HTR5A ag ctr – HTR5A agonism, opioid heterodimer counter-screen | P47898 | 340,000 compounds, 0.61% hits | HTR5A agonist assay, luminescence, cell-based | AID 504692 | activation, % at 9.3 µM; in the data active means activation mostly above about 9.5%, no sharp cut-off; inactive means mostly below about 7.6%
MOR-DOR ag-1 – OPRM1-OPRD1 heterodimerization agonism; activation, % at 9.3 µM; AID 504326; cells, luminescence; P35372+P41143; 340,000 compounds, 0.3% hits
MOR-DOR ag-2 – opioid heterodimer agonism, HTR5A counter-screen; shares compounds with HTR5A ag ctr; U2OS counter-screen cells, complementation luminescence, 3 h; activation, % at 9.3 µM; 800 compounds, 13% hits
HTR5A ag confirm – HTR5A (human) agonism, confirmation; shares compounds with HTR5A ag ctr; HTR5A agonist cell assay, luminescence; activation, % at 9.3 µM; 800 compounds, 17% hits; AID 504915; in the data active means activation above about 17%
Large screens that a line does not name were inactive (follow-up assays come after a bar, where shown). Unless noted, no stated cut-off is given here; in the data, active means activation above about 18%; inactive means the rest.

O=c1c2ccccc2[nH]c(=S)n1CCCN1CCC(Cc2ccccc2)CC1	none
O=C(c1cccnc1)c1cccnc1	none
c1cncc(-c2nc3ccccn3c2Nc2ccc3c(c2)OCCO3)c1	HTR5A ag ctr 30 | MOR-DOR ag-2 inactive | HTR5A ag confirm inactive
O=C(/C=C\Nc1ccc(Cl)cn1)c1ccc(Br)cc1	none
COc1ccc(/C=N/Nc2nc(N3CCCC3)nc(N3CCCC3)n2)cc1	none (no result: beta cell repl)
COc1ccccc1NC(=O)COc1ccc(/C=N/n2cnnc2)cc1OC	none
CC(C)Oc1ccc(C(=O)Nc2ccc(N3CCCC3)cc2)cc1	HTR5A ag ctr 17 | MOR-DOR ag-2 inactive | HTR5A ag confirm inactive
Oc1c(C(c2cccs2)N2CCOCC2)sc2ncnn12 (stereo not drawn)	none
COc1cc(/C=N/NC(=O)Cn2ccc(C(F)(F)F)n2)cc(OC)c1OC	none
CCOc1ccc2c(c1)C(=O)C(=O)N2CC1COc2ccccc2O1 (stereo not drawn)	none
COc1ccc(-c2c(-c3ccsc3)oc(=O)c3cc(OC)c(OC)cc23)cc1	HTR5A ag ctr 23 | MOR-DOR ag-2 inactive | HTR5A ag confirm inactive
COc1ccc(-c2nc(-c3ccc(Br)o3)no2)cc1OC	none (no result: V-ATPase pHluor)
CS(=O)(=O)C1=NSC2=NC(=O)/C(=C\c3ccc(OC(=O)c4ccco4)c(Br)c3)C(=N)N21	none
CC(C)(C)c1cc(C(=O)NNc2cc(C(F)(F)F)ccc2Cl)n(Cc2ccccc2)n1	HTR5A ag ctr 18 | MOR-DOR ag-2 inactive | HTR5A ag confirm inactive
CN(CC(=O)Nc1ccc(F)c(F)c1)S(=O)(=O)c1cccc2cccnc12	none
CCOC(=O)c1ccc(Nc2nc(-c3cccnc3)nc3ccccc23)cc1	HTR5A ag ctr 29 | MOR-DOR ag-2 inactive | HTR5A ag confirm inactive
Cc1ccccc1C(=O)NNC(=O)c1cccc([N+](=O)[O-])c1	HTR5A ag ctr 17 | MOR-DOR ag-2 inactive | HTR5A ag confirm inactive
COc1ccc(-c2csc(NC(=O)c3ccccc3NS(=O)(=O)c3ccc(F)c(F)c3)n2)cc1	HTR5A ag ctr 15 | MOR-DOR ag-2 24 | HTR5A ag confirm inactive
O=C(CNC(=O)c1ccccc1C(F)(F)F)N/N=C/c1cccs1	none
CCCOc1ccc(/C=C/C(=O)NC2CCCCC2)cc1OC	none
CS(=O)(=O)c1ccc(NC(=O)C2CCCN(C(=O)c3ccc(Cl)cc3)C2)cc1 (stereo not drawn)	HTR5A ag ctr 19 | MOR-DOR ag-2 inactive | HTR5A ag confirm inactive
O=C1c2cccc3c(O)ccc(c23)C(=O)N1Cc1ccccc1	HTR5A ag ctr 17 | MOR-DOR ag-2 20 | HTR5A ag confirm inactive
COc1ccc(OC)c(Nc2nc(N)nc(CCl)n2)c1	HTR5A ag ctr 17 | MOR-DOR ag-2 inactive | HTR5A ag confirm inactive
COc1ccc2cc3cc(C(=O)Nc4ccc5c(c4)OCCO5)oc3nc2c1	HTR5A ag ctr 25 | MOR-DOR ag-2 inactive | HTR5A ag confirm inactive
CC(=O)Nc1ccc(C2(c3ccc(NC(C)=O)cc3)C(=O)Nc3ccccc32)cc1	none
N/C(=N\OC(=O)c1ccc2ccccc2c1)c1ccncc1	none
COc1ccccc1NCC(=O)N/N=C/c1sccc1C	HTR5A ag ctr 26 | MOR-DOR ag-2 inactive | HTR5A ag confirm inactive
O=C(Nc1cccnc1)c1cc2c(s1)-c1ccccc1OC2	none
Cc1ccc(NC(=O)C2CCN(S(=O)(=O)c3c(C)noc3C)CC2)cc1C	none
CNC(=O)c1sc(-c2cccnc2)nc1C	HTR5A ag ctr 18 | MOR-DOR ag-2 inactive | HTR5A ag confirm inactive
COc1ccc(C(=O)NCC(=O)NCC(c2ccco2)N(C)C)cc1OC (stereo not drawn)	none
Cc1cc(O)c(/C=N/Nc2cccc(Cl)c2)c(=O)o1	none
O=c1c2ccccc2[nH]c(=S)n1-c1cccc(S(=O)(=O)N2CCCC2)c1	none
Oc1c(C(c2cccs2)N2CCN(c3cccc(Cl)c3)CC2)sc2ncnn12 (stereo not drawn)	HTR5A ag ctr 18 | MOR-DOR ag-2 inactive | HTR5A ag confirm inactive
CCS(=O)(=O)Nc1cccc(C(=O)CC2(O)C(=O)Nc3ccccc32)c1 (stereo not drawn)	none
C=CCNC(=O)c1ccccc1NC(=O)C1CC(=O)N(C(C)C)C1 (stereo not drawn)	HTR5A ag ctr 16 | MOR-DOR ag-2 inactive | HTR5A ag confirm inactive
CCn1nnnc1-c1ccc(OC)c(S(=O)(=O)Nc2ccccc2OC)c1	none (no result: OPRM1-OPRD1 inv, HTR5A inv ag, beta cell repl, HTR5A ag ctr, MOR-DOR ag-1)
CC(=O)N1CCN(c2nnc(-c3ccc(C)cc3)c3ccccc23)CC1	none
Cc1ccc(C(=O)NN2C(=O)/C(=C/c3cn(C)c4ccccc34)SC2=S)cc1	none (no result: beta cell repl)
Brc1ccccc1-c1nnc2sc(-c3ccc4c(c3)OCCO4)nn12	none
O=S1(=O)CCN2N=C(C34CC5CC(CC(C5)C3)C4)SC2=N1	HTR5A ag ctr 18 | MOR-DOR ag-2 inactive | HTR5A ag confirm inactive
COc1ccc(-c2cc(-c3c(O)c(OC)c4occc4c3OC)[nH]n2)cc1	HTR5A ag ctr 15 | MOR-DOR ag-2 inactive | HTR5A ag confirm inactive
CC(C)(C)OC(=O)C[C@@H]1C/C=C\C[C@@H](CC(=O)N[C@H](CO)Cc2ccccc2)C(=O)N2CCC[C@@H]2COC1=O	HTR5A ag ctr 16 | MOR-DOR ag-2 23 | HTR5A ag confirm inactive
O=c1c2ccccc2nc2n1CCc1c-2[nH]c2ccccc12	none
CC1(C)Cc2cccc(OCC(=O)Nc3ccc(S(N)(=O)=O)cc3)c2O1	HTR5A ag ctr 34 | MOR-DOR ag-2 inactive | HTR5A ag confirm inactive
O=C(NCc1nc2ccccc2[nH]1)C1=C[C@H](C2CC2)C[C@H](OCc2ccc(CO)cc2)O1	none
CCOC(=O)c1c(-c2ccc(C)cc2)csc1NC(=O)c1cc2ccccc2oc1=O	HTR5A ag ctr 18 | MOR-DOR ag-2 inactive | HTR5A ag confirm inactive
O=S(=O)(c1cnc(Cl)c(Cl)c1)N1CCc2ccccc21	HTR5A ag ctr 16 | MOR-DOR ag-2 121 | HTR5A ag confirm inactive
Cc1ccc(-c2noc(CN3CCN(c4ccccc4F)CC3)n2)cc1	HTR5A ag ctr 20 | MOR-DOR ag-2 inactive | HTR5A ag confirm inactive
COc1ccc(-c2nc(C#N)c(N3CCc4ccccc4C3)o2)cc1OC	HTR5A ag ctr 18 | MOR-DOR ag-2 inactive | HTR5A ag confirm inactive
CCS(=O)(=O)Nc1ccc(C(=O)CC2(O)C(=O)Nc3ccc(Br)cc32)cc1 (stereo not drawn)	none
Cc1c(C(=O)c2no[n+]([O-])c2C(=O)c2cnn(C)c2C)cnn1C	HTR5A ag ctr 26 | MOR-DOR ag-2 inactive | HTR5A ag confirm inactive
COc1ccccc1N1CCN(C2=NS(=O)(=O)c3ccccc32)CC1	none
CC(C)[C@H](NC(=O)C1CC(=O)N(c2ccc3c(c2)OCO3)C1)C(=O)NC1CCCC1 (stereo partly drawn)	none
COC(=O)c1c(NC(=O)c2ccccc2C(=O)O)sc2c1CCC2	HTR5A ag ctr 20 | MOR-DOR ag-2 inactive | HTR5A ag confirm inactive
